M1 ag = M1 muscarinic receptor agonists, primary screen, CHO-M1 cells, Fluo-4 calcium, agonist mode; Muscarinic acetylcholine receptor M1; Fluo-4 calcium fluorescence; stronger effect = higher value; B-score at 10 µM; 64,000 tested, 3% active; AID 626, 2007;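 active = fluorescence rise, raw or as B-score row- and column-corrected plate score, outside the 99.7% band of its plate's samples, either direction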
A340 absorber = compound light absorbance at 340 nm, profiling panel, artefact control, biochemical, MLSMR library, data from PS, PMK, MK assays. compound absorbance at 340 nm, fold over control. fold change at 10 µM. 65,000 tested, under 10 active. AID 708, 2007;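 active = at 10 µM dose, initial 340 nm absorbance at least 2 fold that of control wells; inactive = change under 2 fold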;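 also: initial absorbance extrapolated from kinetic A340 decline of NADH oxidation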
M1 antagonist = antagonists of rat M1 muscarinic receptor | B-score at 10 µM | Muscarinic acetylcholine receptor M1 (Rattus norvegicus), P08482 | CHO-M1 cells, Fluo-4 calcium, ACh EC80 antagonist mode; stronger effect = lower value | 64,000 tested, 3.4% active;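 active = calcium fluorescence response, raw or row-and-column corrected B-score, differing from the plate sample mean either way at a set confidence level, mostly lower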
WNV protease inh = inhibitors of WNV NS2B-NS3 protease, primary screen, biochemical, fluorogenic substrate | z-score (concentration not given with the values) | AID 577, 2007 | fluorogenic substrate Ex360/Em465; stronger effect = lower value | Genome polyprotein (West Nile virus), P06935 | 65,000 tested, 0.18% active; in the data active = z-score below about -3
Target sequence (P06935 1371-1501 limits assumed): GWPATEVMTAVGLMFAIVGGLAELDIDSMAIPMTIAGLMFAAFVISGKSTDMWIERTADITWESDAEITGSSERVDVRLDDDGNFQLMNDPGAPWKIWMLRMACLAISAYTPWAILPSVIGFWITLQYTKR
Target sequence (P06935 1502-1679 limits assumed): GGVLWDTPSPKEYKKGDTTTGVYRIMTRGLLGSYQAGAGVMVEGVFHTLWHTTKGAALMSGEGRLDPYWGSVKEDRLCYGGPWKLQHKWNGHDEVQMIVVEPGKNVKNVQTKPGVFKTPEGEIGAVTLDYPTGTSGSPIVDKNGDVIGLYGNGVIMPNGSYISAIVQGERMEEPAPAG
Autofluor 339 = intrinsic fluorescence of library compounds, ex339/em460 – biochemical, MLSMR library, data from DPM-DC assay, artefact control, profiling panel; compound autofluorescence, ex339/em460 nm, NADH buffer; stronger effect = higher value; 1 = no-compound wells, NADH background; fluorescence fold increase at 10 µM; 65,000 tested, 5.5% active;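 active = at 10 µM, mean starting fluorescence two-fold or more over control wells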;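 also: signal is the first read of a kinetic run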
BAP1 block = inhibitors of BAP1 deubiquitinase, primary screen, biochemical, Ub-AMC fluorescence, kinetic | recombinant BAP1, Ub-AMC hydrolysis fluorescence kinetic; stronger effect = lower value | calls only at 20 µM | 72,000 tested, 0.48% active;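 active = activity remaining at or below 50% of control, provided the compound also passes the data quality filters; inactive = the rest, including low values that fail the filters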;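 also: 100% = DMSO wells rate and 0% = substrate alone blank rate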
* hit, by the source's call. Shown are actives, neighbours in structure and some others; about 9.7% of the full set was active somewhere.

`Cc1cccc(NC(=O)c2ccc(S(=O)(=O)N3CCCCC3)cc2)c1` gave BAP1 block inactive.
Screening CC1OC(Nc2cccc3ccccc23)C(O)C(O)C1O (stereo not given) returned M1 ag -0.41, A340 absorber 1, M1 antagonist -0.76, WNV protease inh -1.5, Autofluor 339 2.1* and BAP1 block inactive.
Screening Cc1ccc(-c2cc(-c3ccccc3)c(C#N)c(N)n2)o1 returned M1 ag -0.4, A340 absorber 0.99, M1 antagonist -0.34, WNV protease inh 4.7, Autofluor 339 5.1* and BAP1 block inactive.
Screening Oc1ccc(N=Cc2ccc(-c3cccs3)s2)cc1 returned M1 ag -0.93, A340 absorber 1.1, M1 antagonist -0.72, WNV protease inh 7, Autofluor 339 2.2* and BAP1 block inactive.
Screening O=C(O)c1cccc(N2CCCC2)c1 returned M1 ag -0.29, A340 absorber 1, M1 antagonist -0.59, WNV protease inh 0.69, Autofluor 339 5* and BAP1 block inactive.
Cc1ccc(-c2nnc3ccc(SCC(=O)Nc4cc(C)on4)nn23)cc1 was read as M1 ag -0.25, A340 absorber 1, M1 antagonist -0.42, WNV protease inh -0.95, Autofluor 339 2* and BAP1 block inactive.
Cc1c(NC(=O)CCC2CCCCC2)c(=O)n(-c2ccccc2)n1C was read as M1 ag -1.9, A340 absorber 1.1, M1 antagonist -0.21, WNV protease inh -0.9 and Autofluor 339 1.1.
For Cc1ccc(C2=NN(C(=O)CCC(=O)O)C(c3ccc(Br)cc3)C2)cc1 (stereo not given) the results were BAP1 block inactive.
`CCOC(=O)c1nc2sc3c(c2c(=O)[nH]1)CCCC3` gave M1 ag -0.12, A340 absorber 1.1, M1 antagonist -0.013, WNV protease inh 2 and Autofluor 339 2.5*.
CSc1nc2[nH]c3c(c2c2nnnn12)CCCC3 was read as M1 ag -0.0071, A340 absorber 1.1, M1 antagonist -1.2, WNV protease inh -0.89, Autofluor 339 2.3* and BAP1 block inactive.
`CCOc1ccc(S(=O)(=O)Nc2ccc3c(c2)OCO3)c2cccnc12` gave M1 ag 0.25, A340 absorber 1.1, M1 antagonist -0.031, WNV protease inh -0.68, Autofluor 339 1.1 and BAP1 block inactive.
COc1ccc(-c2nc(C#N)c(NCCc3ccccc3)o2)cc1OC was read as M1 ag 0.92, A340 absorber 1.1, M1 antagonist 0.15, WNV protease inh 1.8, Autofluor 339 3.9* and BAP1 block inactive.
COc1ccc(C2(CNC(=O)c3ccccc3[N+](=O)[O-])CCCC2)cc1OC was read as BAP1 block inactive.
`Cc1nc2ccc3nc(NC(=O)c4ccc(C#N)cc4)sc3c2s1` gave BAP1 block inactive.
CCOC(=O)c1cc(-c2ccc(OC)c(OC)c2)no1 was read as BAP1 block inactive.
`CCOC(=O)c1c(NC(=O)c2ccc(OC)cc2OC)sc2c1CCC2` gave BAP1 block inactive.
Cc1ccc(C(=O)c2sc3nc(N)c(C#N)c(-c4ccc(C(C)C)cc4)c3c2N)cc1 was read as BAP1 block inactive.
For O=c1[nH]c2cc3c(cc2cc1C(c1nnnn1C1CCCC1)N1CCSCC1)OCCO3 (stereo not given) the results were M1 ag -2.6, A340 absorber 1, M1 antagonist 0.5, WNV protease inh -0.88 and Autofluor 339 3.2*.
Screening CCOc1ccc(-n2c(SCc3ccc(C#N)cc3)nnc2-c2cccnc2)cc1 returned M1 ag 0.16, A340 absorber 1, M1 antagonist 0.6, WNV protease inh -0.06, Autofluor 339 1 and BAP1 block inactive.

From PubChem BioAssay
